Laboratory results as given in article PMC7862700, “An all-to-all approach to the identification of sequence-specific readers for epigenetic DNA modifications on cytosine”.

Legend:
Experiment in all cases: DAPPL (digital affinity profiling via proximity ligation, sequencing); 10 mM Tris-HCl pH 7.5, 50 mM NaCl, 1 mM DTT, 4% glycerol, room temperature, 30 min; GST-TFs on glutathione beads, 16-mer random dsDNA library, 0.1% formaldehyde crosslink after washing; high values mean tight binding
Conditions in all cases: protein: recombinant; tags: N-terminal GST; dsDNA, one strand shown
FLI1 = target: T1, FLI1 (Homo sapiens, UniProt Q01543 1-452)
T1 sequence: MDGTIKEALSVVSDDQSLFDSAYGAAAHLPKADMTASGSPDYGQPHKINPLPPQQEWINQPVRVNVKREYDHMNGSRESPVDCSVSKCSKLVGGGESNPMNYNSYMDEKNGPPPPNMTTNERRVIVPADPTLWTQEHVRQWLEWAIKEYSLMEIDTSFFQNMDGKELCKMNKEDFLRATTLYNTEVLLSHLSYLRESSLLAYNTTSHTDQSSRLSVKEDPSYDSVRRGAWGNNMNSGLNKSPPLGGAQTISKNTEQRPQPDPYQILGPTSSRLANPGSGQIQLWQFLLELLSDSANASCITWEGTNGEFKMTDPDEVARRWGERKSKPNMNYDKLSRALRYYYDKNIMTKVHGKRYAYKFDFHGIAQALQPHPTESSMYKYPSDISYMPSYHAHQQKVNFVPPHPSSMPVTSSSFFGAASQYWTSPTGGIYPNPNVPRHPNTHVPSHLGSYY
Outline: (§1)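 In yeast, human transcription factors were expressed with a GST fusion, then pulled down on glutathione beads and given DNA barcodes. Pooled with a tag-only sample, they were exposed to 200 nmole of a 16-mer random double-stranded DNA library (Tris/NaCl/DTT/glycerol buffer, room temperature, 30 min), washed, crosslinked with 0.1% formaldehyde, proximity-ligated using BsaI/T4 ligase for 1 h at 37 °C, PCR-amplified and read on an Illumina NextSeq500. Each hexamer's frequency of reads for a factor, divided by the matching frequency for the tag-only sample, gives the binding signal.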

ELK1 = target: T2, ELK1 (Homo sapiens, UniProt P19419 1-428)
T2 sequence: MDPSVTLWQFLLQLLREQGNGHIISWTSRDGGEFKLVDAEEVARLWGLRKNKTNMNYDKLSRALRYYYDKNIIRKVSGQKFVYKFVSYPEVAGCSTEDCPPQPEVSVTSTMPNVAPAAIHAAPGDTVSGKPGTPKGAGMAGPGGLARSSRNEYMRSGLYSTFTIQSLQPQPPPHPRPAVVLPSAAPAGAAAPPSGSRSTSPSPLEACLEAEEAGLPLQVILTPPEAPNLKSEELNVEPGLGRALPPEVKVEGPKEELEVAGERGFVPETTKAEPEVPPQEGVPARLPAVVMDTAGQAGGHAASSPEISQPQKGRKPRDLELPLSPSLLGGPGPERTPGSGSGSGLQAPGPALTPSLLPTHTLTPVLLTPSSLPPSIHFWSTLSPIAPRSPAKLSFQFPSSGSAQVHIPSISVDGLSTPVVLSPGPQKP
Outline: as §1

GABPA = target: T3, GABPA (Homo sapiens, UniProt Q06546 1-454)
T3 sequence: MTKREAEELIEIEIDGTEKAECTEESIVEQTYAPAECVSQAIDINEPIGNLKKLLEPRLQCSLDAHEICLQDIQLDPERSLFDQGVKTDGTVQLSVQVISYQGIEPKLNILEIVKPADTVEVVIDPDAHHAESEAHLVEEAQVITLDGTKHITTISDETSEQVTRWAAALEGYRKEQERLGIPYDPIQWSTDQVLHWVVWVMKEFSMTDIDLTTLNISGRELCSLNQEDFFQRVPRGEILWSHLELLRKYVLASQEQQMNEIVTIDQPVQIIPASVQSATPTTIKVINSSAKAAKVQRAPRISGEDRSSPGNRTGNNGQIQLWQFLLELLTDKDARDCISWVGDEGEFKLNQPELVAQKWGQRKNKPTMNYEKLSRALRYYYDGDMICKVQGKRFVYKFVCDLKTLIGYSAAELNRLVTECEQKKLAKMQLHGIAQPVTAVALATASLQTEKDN
Outline: as §1

ERG = target: T4, ERG (Homo sapiens, UniProt P11308 1-479)
T4 sequence: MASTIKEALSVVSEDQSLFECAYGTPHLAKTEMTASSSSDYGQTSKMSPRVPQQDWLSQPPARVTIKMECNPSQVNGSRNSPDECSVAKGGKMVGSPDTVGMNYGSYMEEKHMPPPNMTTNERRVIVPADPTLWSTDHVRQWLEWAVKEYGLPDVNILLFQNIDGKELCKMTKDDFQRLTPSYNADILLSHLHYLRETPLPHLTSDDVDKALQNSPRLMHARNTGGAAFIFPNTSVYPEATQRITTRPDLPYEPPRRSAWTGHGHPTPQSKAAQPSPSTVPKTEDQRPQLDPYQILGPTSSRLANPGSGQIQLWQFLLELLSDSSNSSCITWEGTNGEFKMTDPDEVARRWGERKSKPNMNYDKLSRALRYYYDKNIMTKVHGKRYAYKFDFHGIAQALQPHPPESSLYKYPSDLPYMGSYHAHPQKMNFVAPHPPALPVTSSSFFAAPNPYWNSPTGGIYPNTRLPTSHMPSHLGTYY
Outline: as §1

ELF1 = ELF1 (Homo sapiens, UniProt P32519 1-619)
Outline: as §1

EHF = target: T5, EHF (Homo sapiens, UniProt Q9NZC4 1-300)
T5 sequence: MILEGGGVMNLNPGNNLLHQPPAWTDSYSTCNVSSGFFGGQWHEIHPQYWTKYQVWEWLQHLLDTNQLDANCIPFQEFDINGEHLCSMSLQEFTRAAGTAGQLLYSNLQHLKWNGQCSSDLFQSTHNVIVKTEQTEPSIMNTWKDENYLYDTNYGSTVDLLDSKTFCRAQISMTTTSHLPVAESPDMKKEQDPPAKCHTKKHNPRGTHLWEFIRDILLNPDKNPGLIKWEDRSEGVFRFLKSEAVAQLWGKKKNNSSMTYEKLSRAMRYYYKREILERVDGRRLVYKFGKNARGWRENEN
Outline: as §1

SPI1 = SPI1 (Homo sapiens, UniProt P17947 1-270)
Outline: as §1

SPIB = SPIB (Homo sapiens, UniProt Q01892 1-262)
Outline: as §1

ELK3 = target: T6, ELK3 (Homo sapiens, UniProt P41970 1-407)
T6 sequence: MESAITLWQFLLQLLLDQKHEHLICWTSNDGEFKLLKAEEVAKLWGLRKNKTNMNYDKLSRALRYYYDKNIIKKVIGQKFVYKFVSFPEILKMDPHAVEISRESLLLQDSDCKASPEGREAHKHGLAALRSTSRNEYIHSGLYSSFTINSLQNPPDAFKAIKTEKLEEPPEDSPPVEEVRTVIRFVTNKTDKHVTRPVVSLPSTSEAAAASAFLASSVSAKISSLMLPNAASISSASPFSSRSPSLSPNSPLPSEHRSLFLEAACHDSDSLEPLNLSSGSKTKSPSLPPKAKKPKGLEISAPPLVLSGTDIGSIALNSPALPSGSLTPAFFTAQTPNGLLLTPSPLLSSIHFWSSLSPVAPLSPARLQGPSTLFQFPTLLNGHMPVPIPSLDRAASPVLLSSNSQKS
Outline: as §1

Sequence of ELF1 (P32519 whole entry): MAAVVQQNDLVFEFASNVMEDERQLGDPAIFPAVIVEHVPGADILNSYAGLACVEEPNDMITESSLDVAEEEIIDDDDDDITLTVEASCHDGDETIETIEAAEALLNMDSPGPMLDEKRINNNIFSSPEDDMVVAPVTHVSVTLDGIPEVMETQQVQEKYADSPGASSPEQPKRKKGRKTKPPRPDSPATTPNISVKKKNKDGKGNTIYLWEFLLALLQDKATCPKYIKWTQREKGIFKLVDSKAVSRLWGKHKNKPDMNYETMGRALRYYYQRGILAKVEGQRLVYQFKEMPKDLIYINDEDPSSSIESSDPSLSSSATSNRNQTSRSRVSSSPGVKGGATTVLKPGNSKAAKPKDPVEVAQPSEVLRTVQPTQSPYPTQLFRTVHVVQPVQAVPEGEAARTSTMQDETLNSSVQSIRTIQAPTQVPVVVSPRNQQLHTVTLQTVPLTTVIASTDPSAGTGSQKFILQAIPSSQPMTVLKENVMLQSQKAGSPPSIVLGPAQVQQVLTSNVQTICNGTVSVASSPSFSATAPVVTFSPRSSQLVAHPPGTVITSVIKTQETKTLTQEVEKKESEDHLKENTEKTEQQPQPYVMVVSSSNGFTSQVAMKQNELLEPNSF
Sequence of SPIB (Q01892 whole entry): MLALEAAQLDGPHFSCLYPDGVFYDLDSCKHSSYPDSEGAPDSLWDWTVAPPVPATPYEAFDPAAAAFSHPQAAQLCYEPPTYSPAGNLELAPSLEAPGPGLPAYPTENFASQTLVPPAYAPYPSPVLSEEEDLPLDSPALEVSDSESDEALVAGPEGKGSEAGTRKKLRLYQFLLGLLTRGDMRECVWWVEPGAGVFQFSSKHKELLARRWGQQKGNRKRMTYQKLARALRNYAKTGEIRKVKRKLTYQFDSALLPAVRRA

Sequence | binding signal (FLI1) | binding signal (ELK1) | binding signal (GABPA) | binding signal (ERG) | binding signal (ELF1) | binding signal (EHF) | binding signal (SPI1) | binding signal (SPIB) | binding signal (ELK3)
AAAAGC | 1.16 fold enrichment (6-mer frequency, TF over GST control) | 1.13 fold enrichment (6-mer frequency, TF over GST control) | 1.14 fold enrichment (6-mer frequency, TF over GST control) | 1.24 fold enrichment (6-mer frequency, TF over GST control) | 1.2 fold enrichment (6-mer frequency, TF over GST control) | 1.14 fold enrichment (6-mer frequency, TF over GST control) | 1.55 fold enrichment (6-mer frequency, TF over GST control) | 1.23 fold enrichment (6-mer frequency, TF over GST control) | 1.15 fold enrichment (6-mer frequency, TF over GST control)
TAGCTA | 1.22 fold enrichment (6-mer frequency, TF over GST control) | 1.24 fold enrichment (6-mer frequency, TF over GST control) | 1.21 fold enrichment (6-mer frequency, TF over GST control) | 1.22 fold enrichment (6-mer frequency, TF over GST control) | 1.25 fold enrichment (6-mer frequency, TF over GST control) | 1.22 fold enrichment (6-mer frequency, TF over GST control) | 1.2 fold enrichment (6-mer frequency, TF over GST control) | 1.22 fold enrichment (6-mer frequency, TF over GST control) | 1.29 fold enrichment (6-mer frequency, TF over GST control)
TGGTAA | 1.28 fold enrichment (6-mer frequency, TF over GST control) | 1.33 fold enrichment (6-mer frequency, TF over GST control) | 1.32 fold enrichment (6-mer frequency, TF over GST control) | 1.28 fold enrichment (6-mer frequency, TF over GST control) | 1.28 fold enrichment (6-mer frequency, TF over GST control) | 1.37 fold enrichment (6-mer frequency, TF over GST control) | 1.28 fold enrichment (6-mer frequency, TF over GST control) | 1.4 fold enrichment (6-mer frequency, TF over GST control) | 1.32 fold enrichment (6-mer frequency, TF over GST control)
CTTCGG | 1.48 fold enrichment (6-mer frequency, TF over GST control) | 1.46 fold enrichment (6-mer frequency, TF over GST control) | 1.58 fold enrichment (6-mer frequency, TF over GST control) | 1.35 fold enrichment (6-mer frequency, TF over GST control) | 1.39 fold enrichment (6-mer frequency, TF over GST control) | 1.24 fold enrichment (6-mer frequency, TF over GST control) | 1.37 fold enrichment (6-mer frequency, TF over GST control) | 1.46 fold enrichment (6-mer frequency, TF over GST control) | 1.38 fold enrichment (6-mer frequency, TF over GST control)
AAAACA | 1.35 fold enrichment (6-mer frequency, TF over GST control) | 1.22 fold enrichment (6-mer frequency, TF over GST control) | 1.35 fold enrichment (6-mer frequency, TF over GST control) | 1.34 fold enrichment (6-mer frequency, TF over GST control) | 1.31 fold enrichment (6-mer frequency, TF over GST control) | 1.31 fold enrichment (6-mer frequency, TF over GST control) | 1.36 fold enrichment (6-mer frequency, TF over GST control) | 1.24 fold enrichment (6-mer frequency, TF over GST control) | 1.28 fold enrichment (6-mer frequency, TF over GST control)
TACCTA | 1.32 fold enrichment (6-mer frequency, TF over GST control) | 1.26 fold enrichment (6-mer frequency, TF over GST control) | 1.24 fold enrichment (6-mer frequency, TF over GST control) | 1.13 fold enrichment (6-mer frequency, TF over GST control) | 1.34 fold enrichment (6-mer frequency, TF over GST control) | 1.22 fold enrichment (6-mer frequency, TF over GST control) | 1.28 fold enrichment (6-mer frequency, TF over GST control) | 1.22 fold enrichment (6-mer frequency, TF over GST control) | 1.23 fold enrichment (6-mer frequency, TF over GST control)
TTTATG | 1.31 fold enrichment (6-mer frequency, TF over GST control) | 1.21 fold enrichment (6-mer frequency, TF over GST control) | 1.4 fold enrichment (6-mer frequency, TF over GST control) | 1.21 fold enrichment (6-mer frequency, TF over GST control) | 1.18 fold enrichment (6-mer frequency, TF over GST control) | 1.34 fold enrichment (6-mer frequency, TF over GST control) | 1.34 fold enrichment (6-mer frequency, TF over GST control) | 1.29 fold enrichment (6-mer frequency, TF over GST control) | 1.34 fold enrichment (6-mer frequency, TF over GST control)
TCTAAT | 1.2 fold enrichment (6-mer frequency, TF over GST control) | 1.17 fold enrichment (6-mer frequency, TF over GST control) | 1.18 fold enrichment (6-mer frequency, TF over GST control) | 1.17 fold enrichment (6-mer frequency, TF over GST control) | 1.14 fold enrichment (6-mer frequency, TF over GST control) | 1.26 fold enrichment (6-mer frequency, TF over GST control) | 1.19 fold enrichment (6-mer frequency, TF over GST control) | 1.16 fold enrichment (6-mer frequency, TF over GST control) | 1.21 fold enrichment (6-mer frequency, TF over GST control)
